Measurements taken from PubChem BioAssay (EPA / NIEHS).
Several values for one entry are separate records, joined by “and”; a condition that tells them apart may be missing. Identical values can stand only once. Results filed as inconclusive are left out. A structure can be active in one record and inactive in another. Activity calls are given as the source filed them. The calls were made as follows: active = hit-call score of the fitted dose curve at least 0.9, where 1 is the maximum; inconclusive = response in the unintended direction; inactive = score below 0.9.

Target: Estrogen receptor (Homo sapiens) (UniProt P03372)
Sequence (P03372 whole entry, looked up): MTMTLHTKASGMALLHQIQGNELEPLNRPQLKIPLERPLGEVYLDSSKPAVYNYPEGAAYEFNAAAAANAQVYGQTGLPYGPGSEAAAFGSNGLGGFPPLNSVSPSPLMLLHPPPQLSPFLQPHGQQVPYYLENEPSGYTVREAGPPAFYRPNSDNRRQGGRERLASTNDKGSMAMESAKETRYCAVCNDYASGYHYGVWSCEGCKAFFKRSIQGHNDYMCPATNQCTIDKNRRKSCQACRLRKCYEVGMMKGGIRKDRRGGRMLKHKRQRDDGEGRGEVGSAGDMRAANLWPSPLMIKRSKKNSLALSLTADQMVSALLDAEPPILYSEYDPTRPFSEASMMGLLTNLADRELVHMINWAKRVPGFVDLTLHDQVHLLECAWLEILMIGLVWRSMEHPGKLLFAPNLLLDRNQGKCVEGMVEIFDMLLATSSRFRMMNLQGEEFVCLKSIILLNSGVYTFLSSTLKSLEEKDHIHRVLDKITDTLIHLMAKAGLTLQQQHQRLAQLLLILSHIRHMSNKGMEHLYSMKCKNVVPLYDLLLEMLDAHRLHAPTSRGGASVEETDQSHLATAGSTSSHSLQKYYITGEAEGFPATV
Test: OT_ERa_GFPERaERE_0120: Odyssey Thera (OT) 2-hour HeLa Transcription Induction Assay for Estrogen Receptor (AID 2283382)
In short: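 HeLa, 384-well, 2 h chemical exposure; GFP reporter induction (ERE), fluorescence microscopy; high content image analysis; positive fitting direction vs DMSO.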

Row | Compound | AC50 | outcome
1 | [Cl-].[Cl-].[Hg+2] | 21.5 µM (active) | 
2 | CCC[CH2][Sn]([Cl])([CH2]CCC)[CH2]CCC |  | inactive
3 | O=C(Oc1ccc(Br)cc1)N1CCN2CCC1CC2 |  | inactive
4 | O=C(Nc1ccccc1)c1ccccc1I |  | inactive
5 | Cn1cc(-c2ccccc2)c(=O)c(-c2cccc(C(F)(F)F)c2)c1 |  | inactive
6 | CCCCCCCCn1sccc1=O |  | inactive
7 | Nc1ccc(N=Nc2ccccc2)cc1 |  | inactive

Target: Bile acid receptor (Homo sapiens) (UniProt Q96RI1)
Sequence (Q96RI1 whole entry, looked up): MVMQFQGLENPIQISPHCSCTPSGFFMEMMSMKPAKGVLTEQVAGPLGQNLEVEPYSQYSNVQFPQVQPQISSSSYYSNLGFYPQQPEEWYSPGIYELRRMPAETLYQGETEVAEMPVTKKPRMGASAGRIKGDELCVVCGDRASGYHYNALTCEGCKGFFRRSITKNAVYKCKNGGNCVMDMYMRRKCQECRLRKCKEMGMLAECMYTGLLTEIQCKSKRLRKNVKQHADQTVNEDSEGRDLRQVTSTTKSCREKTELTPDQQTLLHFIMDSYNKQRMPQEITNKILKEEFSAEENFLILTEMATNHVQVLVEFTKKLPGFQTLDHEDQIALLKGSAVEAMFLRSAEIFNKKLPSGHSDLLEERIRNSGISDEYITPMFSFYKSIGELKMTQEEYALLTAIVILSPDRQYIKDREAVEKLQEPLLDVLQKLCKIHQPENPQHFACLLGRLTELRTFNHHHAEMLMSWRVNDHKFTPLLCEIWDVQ
Test: OT_FXR_FXRSRC1_0480: Odyssey Thera (OT) 8-hour HEK293T Protein-Complementation Assay for Farnesoid X receptor/SRC-1 Co-activator (AID 2283383)
In short: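 Human kidney HEK293T cells carried FXR/SRC-1 fragment-complementation constructs. Compounds were added and incubated 8 h. Reporter reassembly upon receptor–co-activator interaction was then quantified by fluorescence, with curves fitted in the positive direction relative to DMSO.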

Row | Compound | outcome | AC50
8 | CCC[CH2][Sn]([Cl])([CH2]CCC)[CH2]CCC | inactive | 
9 | Cc1cccc(N)c1N |  | 42.8 µM (active)
10 | Cc1cc(N=Nc2ccccc2C)ccc1N | inactive | 
11 | CCC(C)c1ccc(O)cc1 (stereo not drawn) | inactive | 
12 | CN(C)[C@@H]1C(=O)C(C(N)=O)=C(O)[C@@]2(O)C(=O)C3=C(O)c4c(O)cccc4[C@@](C)(O)[C@H]3C[C@@H]12 | inactive | 
13 | CC(C)(OOC(C)(C)c1ccccc1)c1ccccc1 |  | 58.3 µM (active)
14 | COP(=S)(OC)SCN1C(=O)c2ccccc2C1=O | inactive | 
15 | O=C(N[C@H](c1ccccc1)[C@@H]1CN2CCC1CC2)c1c(Cl)ccc(C(F)(F)F)c1Cl | inactive | 
16 | Nc1ccc(N=Nc2ccccc2)cc1 | inactive | 
17 | Nc1ccc(Cc2ccc(N)cc2)cc1 | inactive | 
18 | CCOC(=O)[C@]1(c2ccccc2)Oc2ccccc2[C@@H]1N | inactive | 
19 | CCCCCCCCOC(=O)c1ccc(C(=O)OCCCCCCCC)c(C(=O)OCCCCCCCC)c1 | inactive | 
20 | CC(C)N(Cc1ccccc1)C(=O)C(C)(C)C | inactive | 
21 | C[C@]12C=CC3=C4CCC(=O)C=C4CC[C@H]3[C@@H]1CC[C@@H]2O | inactive | 12.7 µM (active) and 14.2 µM (active) and 12.3 µM (active)
22 | Nc1ccc(Cl)cc1N |  | 35.3 µM (active)

Target: Bile acid receptor (Homo sapiens) (UniProt Q96RI1)
Test: OT_FXR_FXRSRC1_1440: Odyssey Thera (OT) 24-hour HEK293T Protein-Complementation Assay for Farnesoid X receptor/SRC-1 Co-activator (AID 2283384)
In short: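 Compounds are applied to human kidney HEK293T cells expressing bait and prey fused to reporter protein fragments; after 24 h, reconstituted reporter fluorescence is measured. Activity is fitted as signal gain over DMSO.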

Row | Compound | AC50 | outcome
23 | CCC[CH2][Sn]([Cl])([CH2]CCC)[CH2]CCC | 82 µM (active) | 
24 | Cc1cccc(N)c1N | 49.3 µM (active) | 
25 | CCC(C)c1ccc(O)cc1 (stereo not drawn) |  | inactive
26 | CN(C)[C@@H]1C(=O)C(C(N)=O)=C(O)[C@@]2(O)C(=O)C3=C(O)c4c(O)cccc4[C@@](C)(O)[C@H]3C[C@@H]12 |  | inactive
27 | CC(C)(OOC(C)(C)c1ccccc1)c1ccccc1 | 65.1 µM (active) | 
28 | COP(=S)(OC)SCN1C(=O)c2ccccc2C1=O |  | inactive
29 | Nc1ccc(N=Nc2ccccc2)cc1 | 12.2 µM (active) | 
30 | Nc1ccc([N+](=O)[O-])cc1 | 13.3 µM (active) | 
31 | Nc1ccc(Cc2ccc(N)cc2)cc1 |  | inactive
32 | CCOC(=O)[C@]1(c2ccccc2)Oc2ccccc2[C@@H]1N |  | inactive
33 | CCCCCCCCOC(=O)c1ccc(C(=O)OCCCCCCCC)c(C(=O)OCCCCCCCC)c1 |  | inactive
34 | CC(C)N(Cc1ccccc1)C(=O)C(C)(C)C |  | inactive
35 | C[C@]12C=CC3=C4CCC(=O)C=C4CC[C@H]3[C@@H]1CC[C@@H]2O | 21.3 µM (active) and 21.2 µM (active) and 19.5 µM (active) | inactive
36 | Nc1ccc(Cl)cc1N | 33.8 µM (active) | 

Target: Retinoic acid receptor RXR-alpha (Homo sapiens) (UniProt P19793)
Sequence (P19793 whole entry, looked up): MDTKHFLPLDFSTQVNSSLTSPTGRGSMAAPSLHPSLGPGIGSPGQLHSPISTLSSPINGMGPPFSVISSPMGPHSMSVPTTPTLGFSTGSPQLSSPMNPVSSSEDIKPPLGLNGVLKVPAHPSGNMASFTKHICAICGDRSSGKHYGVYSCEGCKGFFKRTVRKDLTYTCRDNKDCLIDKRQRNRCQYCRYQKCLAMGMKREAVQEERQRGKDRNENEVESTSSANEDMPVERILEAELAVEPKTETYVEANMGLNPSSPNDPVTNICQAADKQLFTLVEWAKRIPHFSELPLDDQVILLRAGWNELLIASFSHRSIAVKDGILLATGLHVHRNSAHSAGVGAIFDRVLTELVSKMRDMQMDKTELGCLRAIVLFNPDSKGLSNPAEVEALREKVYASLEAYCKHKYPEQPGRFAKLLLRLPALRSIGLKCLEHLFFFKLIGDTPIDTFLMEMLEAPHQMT
Test: OT_NURR1_NURR1RXRa_0480: Odyssey Thera (OT) 8-hour HEK293T Protein Complementation Assay for Nurr1/retinoid X receptor (RXR) (AID 2283385)
In short: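 8 h compound exposure, HEK293T; Nurr1/RXRα fragment complementation; fluorescence intensity; positive fitting direction vs DMSO baseline.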

Row | Compound | outcome
37 | CCCCOC(=O)c1ccccc1C(=O)OCc1ccccc1 | inactive
38 | CN(C)[C@@H]1C(=O)C(C(N)=O)=C(O)[C@@]2(O)C(=O)C3=C(O)c4c(O)cccc4[C@@](C)(O)[C@H]3C[C@@H]12 | inactive
39 | CC(C)(C)C(O)(CCc1ccc(Cl)cc1)Cn1cncn1 (stereo not drawn) | inactive
40 | O=C(Oc1ccc(Br)cc1)N1CCN2CCC1CC2 | inactive
41 | Cn1cc(-c2ccccc2)c(=O)c(-c2cccc(C(F)(F)F)c2)c1 | inactive
42 | C=CCc1ccc2c(c1)OCO2 | inactive
43 | Nc1ccc(N=Nc2ccccc2)cc1 | inactive

Target: Retinoic acid receptor RXR-alpha (Homo sapiens) (UniProt P19793)
Test: OT_NURR1_NURR1RXRa_1440: Odyssey Thera (OT) 24-hour HEK293T Protein Complementation Assay for Nurr1/retinoid X receptor (RXR) (AID 2283386)
In short: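 Interaction of Nurr1 with RXRα brings fused reporter fragments together in human HEK293T cells, restoring a functional reporter. Fluorescence intensity is measured 24 h after chemical treatment, and values are analysed in the positive direction against DMSO.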

Row | Compound | AC50 | outcome
44 | [Cl-].[Cl-].[Hg+2] | 11.4 µM (active) | 
45 | CCC[CH2][Sn]([Cl])([CH2]CCC)[CH2]CCC |  | inactive
46 | Cc1cccc(N)c1N |  | inactive
47 | Cc1cc(N=Nc2ccccc2C)ccc1N |  | inactive
48 | CCCCOC(=O)c1ccccc1C(=O)OCc1ccccc1 |  | inactive
49 | CCC(C)c1ccc(O)cc1 (stereo not drawn) |  | inactive
50 | CN(C)[C@@H]1C(=O)C(C(N)=O)=C(O)[C@@]2(O)C(=O)C3=C(O)c4c(O)cccc4[C@@](C)(O)[C@H]3C[C@@H]12 |  | inactive
51 | CC(C)(C)C(O)(CCc1ccc(Cl)cc1)Cn1cncn1 (stereo not drawn) |  | inactive
52 | O=[N+]([O-])C(Br)(CO)CO |  | inactive
53 | O=C(Oc1ccc(Br)cc1)N1CCN2CCC1CC2 |  | inactive
54 | COC(=O)c1ccccc1N |  | inactive
55 | CC(C)(OOC(C)(C)c1ccccc1)c1ccccc1 | 78.3 µM (active) and 78.5 µM (active) | 
56 | CCCCCCCCn1sccc1=O | 12 µM (active) | 
57 | C=CCc1ccc2c(c1)OCO2 |  | inactive
58 | Nc1ccc(Oc2ccc(N)cc2)cc1 |  | inactive
59 | Nc1ccc([N+](=O)[O-])cc1 | 26.9 µM (active) | inactive
60 | Nc1ccc(Cc2ccc(N)cc2)cc1 |  | inactive
61 | CCCCCCCCOC(=O)c1ccc(C(=O)OCCCCCCCC)c(C(=O)OCCCCCCCC)c1 |  | inactive
62 | C[C@]12C=CC3=C4CCC(=O)C=C4CC[C@H]3[C@@H]1CC[C@@H]2O | 12 µM (active) and 12.5 µM (active) and 12.6 µM (active) | inactive
63 | Nc1ccc(Cl)cc1N | 31.3 µM (active) | inactive
